Screening data deposited in PubChem BioAssay by National Center for Advancing Translational Sciences (NCATS).
The list is not random: actives were taken first. Their share in the collection is about 21%.
Pf growth 48h = inhibits P. falciparum growth in the first generation, 48 h. P. falciparum luciferase growth in erythrocytes, 48 h. actives 5.9% (n = 310,000). AID 504832. Potency, µM (top dose mostly 28.7 µM), inactives show top-dose activity change, negative = inhibition, most hits filed as inhibitors; further: potency means the concentration at half of the fitted maximal effect; on the % scale 0 is the no-effect control and ±100 the full control effect
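Parasite viability was followed by luminescence of a genomically integrated firefly luciferase. Cultures held 0.1% parasitemia at 2% hematocrit (final), incubated under 5% CO2 at 37 C.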
NS1 inh = influenza NS1 inhibition | AID 2326 | Potency, µM (highest dose often 46.1 µM), for the others: top-dose activity, positive = more growth | actives 0.4% (n = 270,000); calls by dose curve; further: potency means the concentration at half of the fitted maximal effect; actives are rising curves; nearly all actives have a fitted effect of over 50% in size
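OD600 was taken as the measure of yeast growth restored by compound in an NS1-expressing S. cerevisiae strain. Cells had been washed out of glucose medium and diluted 1:100 into galactose -URA medium, pH 6.0.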
Pf growth 96h = P. falciparum growth inhibition at 96 hours; P. falciparum luciferase reporter growth, 96 h; actives 6.9% (n = 320,000); Potency, µM (highest dose often 28.7 µM), for the others: top-dose activity change, negative = inhibition, actives largely listed as inhibitors; further: potency means the concentration at half of the fitted maximal effect; on the % scale 0 is the no-effect control and ±100 the full control effect
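Infected RBCs, 2% Hct / 0.05% parasitemia final; luciferase-reporter P. falciparum; cpd 96 h, 37 C, 5% CO2; luciferase detection reagent; luminescence.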
Cycloheximide cs = counter-screen hit for Shiga toxin inhibitors, cycloheximide. cell reporter, cycloheximide protein synthesis inhibition counterscreen. actives 12% (n = 300,000). max response, %; in the data active means max response mostly above about 13%, no sharp cut-off; inactive means mostly below about 14%; further: read at 38.3 µM for the half of the compounds with a filed dose; 0% is about no effect
Shiga toxin inh = inhibitors of Shiga toxin in Vero cells; Vero cells, Shiga toxin protein synthesis inhibition reporter; inhibition, % at 38.7 µM; actives 9.2% (n = 290,000); AID 2315; in the data active means inhibition mostly above about 28%, no sharp cut-off; inactive means mostly below about 43%; further: 0% is about no effect
An asterisk follows results filed as active; ? = inconclusive; . = not tested or not shown; ! = a repeat was not active. Unless noted, the call rests on the fitted dose curve; in most records, active means well fitted inhibition curve with a large enough effect; inconclusive means small, poorly fitted or top-dose-only effect, or another doubt; inactive means no such curve, though single readings can be large or run the other way.

SMILES | Pf growth 48h | NS1 inh | Pf growth 96h | Cycloheximide cs | Shiga toxin inh
NC(=O)c1ccc(NC(=O)c2ccc(COc3ccc(F)cc3)o2)cc1 | 5% | . | 36% | . | .
CC(C)(C)c1cccc(Cn2nnc3ccccc32)c1O | 9.3µM* | . | ? | . | .
CN(Cc1ccon1)C(=O)CCc1nnc(Cc2ccc(-c3ccccc3)cc2)o1 | -2% | -7% | 17% | 24* | 37*
O=C(COC(=O)c1c(F)cccc1Cl)NC1CCCC1 | 93% | -8% | 85% | 51* | 110*
CN(C)c1ccc(NC(=O)/C=C/c2ccccc2Cl)cc1 | ? | 13% | ? | 32* | 80*
CC(=O)N1CCN(c2ccc(NC(=O)c3ccc(Br)o3)cc2Cl)CC1 | ? | -8% | ? | 28* | 27
COc1ccccc1CC(=O)O/N=C(\N)c1cccc([N+](=O)[O-])c1 | 43% | -4% | 56% | 1 | 28
N#CC1=C(SCC(=O)c2ccccc2)NC2=C(C(=O)CCC2)C1c1ccco1 (configuration not stated) | ? | 20% | 82% | 66* | 72*
CC(=O)C1=C(C)NC(SCC(=O)c2ccc(F)cc2)=C(C#N)C1c1ccco1 (configuration not stated) | . | -68% | ? | 4 | 5
CCOC(=O)CSc1nc(C(C)(C)C)cc(C(F)(F)F)c1C#N | 7% | 7% | . | -2 | -31
Cc1ccc(C(=O)Nc2ccc(C(=O)N/N=C/c3ccc(C)o3)cc2)cc1 | ? | 0% | -7% | 9 | 32
O=C(NCC1CCCO1)c1cc2c([nH]c3ccccc32)c(-c2cccc(Cl)c2)n1 (configuration not stated) | ? | -30% | 5.9µM* | 0 | 12
Cc1cc(-c2ccccc2)nc(N(C)NC(=O)c2ccc(Cl)cc2)c1S(C)(=O)=O | . | 10% | ? | 7 | -3
CCC(=O)Nc1ccc(NC(=O)CSc2nnc(-c3ccco3)n2CC)cc1 | 9% | 0% | 6% | -4 | -7
CCOC(=O)c1nn(-c2ccc3c(c2)OCCO3)cc1O | 225% | . | 345% | 40* | 84*
O=C(NCc1cccnc1)C(=O)NCC1OCCN1S(=O)(=O)c1ccc(F)cc1 (configuration not stated) | 17% | ? | ? | 7 | -8
CCCCOc1ccc(C(=O)Nc2ccc(N3CCN(C(C)=O)CC3)cc2)cc1 | . | -26% | 53% | -5 | -22
Cc1cc(C)n2nc(-c3cccc(Br)c3)cc2n1 | 147% | -21% | ? | 32* | .
CC(C(=O)O)C1SC(=O)NC1=O (configuration not stated) | . | 2% | 11% | -1 | -13
C/C(=N\S(=O)(=O)c1ccc(C)cc1)N1CCCCC1 | 1% | 5% | 12µM* | -1 | 18
CCc1noc(C)c1C(=O)N(C)CC(=O)Nc1cccc(OC)c1 | -4% | . | 11% | . | .
CCCc1ccc2oc(C(=O)N3CCN(c4cnccn4)CC3)c(C)c2c1 | ? | -61% | 35% | 12* | 6
O=C(Nc1ccc(F)cc1)c1ccccc1Oc1ccc(C(F)(F)F)cc1[N+](=O)[O-] | 10µM* | -34% | -99% | -3 | -9
CC1CCCN(c2ccc(C(=O)Nc3ccc4c(c3)OCO4)cc2[N+](=O)[O-])C1 (configuration not stated) | ? | 28% | ? | 17* | -41
COC(=O)C1=C(C)N(CC2CC2)C(=NCc2cc(OC)c(OC)c(OC)c2)N[C@H]1c1ccccc1 | 3% | 3% | 12µM*! | -1 | -2
Cc1cc2nnc(SCC(=O)NC3CCCCC3)n2c(N)n1 | 5% | 18% | 24% | -7 | 23
CCOC(=O)C(=O)c1c(-c2ccccc2)nc2ccccn12 | 11% | 0% | 43% | 0 | -11
CCOc1ccc(-c2nc(N)ncc2Oc2cccc(OC)c2)c(O)c1 | . | -3% | ? | 2 | -10
O=C(Nc1nc2c(s1)CCCC2)c1ccc(S(=O)(=O)N2CCCc3ccccc32)cc1 | ? | 2% | 10µM* | 10* | 11
Cc1ccc(S(=O)(=O)CCSc2cccc(C(=O)Nc3ccccc3C(=O)O)c2)cc1 | -30% | 5% | -7% | 1 | -3
